What all share (assay): NCI-60 one-dose screen, 48 h (100 = growth as untreated, 0 = no growth, -100 = all killed)
What all share (details): 10 µM unless noted

The subject of experiment [1] is NCI/ADR-RES ovarian.
Experiment [2] concerns T-47D breast.
In experiment [3] the test system is BT-549 breast.
Experiment [4] relates to MDA-MB-435 melanoma.
Experiment [5] relates to SW-620 colon.
For experiment [6], the system named is MCF7 breast.
Experiment [7] relates to HCT-116 colon.
Experiment [8] has as its system HCC-2998 colon.
Experiment [9] has as its system KM12 colon.

Compounds without any hit were thinned out: in the full panel of roughly 83,000, 20% have a hit.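 Percent growth is the endpoint: 0 to 100 indicates growth inhibition (40 means 60% inhibition), 0 means no net growth, and negative values indicate cell death.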 Unmarked numbers belong to inactive results. Activity calls are given as the source filed them. The calls were made as follows: active = growth percent below 10; inactive = the rest.

Consider `CN(C)C1C(=O)C(C(N)=O)=C(O)C2(O)C(=O)C3=C(O)c4c(O)cccc4C(C)(O)C3CC12.[Cl][Sb]([Cl])[Cl]` (centres undefined), for which the growth is 56.9% in experiment [1]; 60.3% in [2]; 15.5% in experiment [3]; 24.1% in [4]; 34.7% in experiment [5]; 57.6% in [6]. Besides, the growth was 11.9% in experiment [7], 39.6% in experiment [8] and 45.9% in experiment [9].
In the case of `CCOc1ccc(/C=C/[N+](=O)[O-])cc1`, the growth is 100% in [1]; 86% in experiment [2]; 80.8% in experiment [3]; 20.1% in [4]; 66.6% in experiment [5]; 28.5% in [6]. Further, the growth is -31.6% (active) in experiment [7], 23.7% in [8] and 70.7% in experiment [9].
Take `c1cnc2[nH]cc(-c3csc(-c4cn(CCCCN5CCOCC5)c5ccccc45)n3)c2c1`: the growth in experiment [1] was 69.4%; in experiment [2], 36.1%; in experiment [3], 79.6%; in [4] it was 24.4%; in [5], 18.1%; in [6] it was 25.1%. The growth in experiment [7] was 40.3%; in experiment [8], 56.9%; in [9] it was 24.1%.
As to `O=C1OCC2=C1C(c1ccccc1)c1cc3c(cc1N2)OCO3` (centres undefined), the growth in experiment [1] was -0.134% (active); in [2], 62.6%; in experiment [3], -5.6% (active); in experiment [4], -24.9% (active); in [5] it was 27.8%; in experiment [6], 15.9%. Also, the values for the growth in experiment [7], in experiment [8] and in experiment [9] were 4.53% (active), 3.21% (active) and -32% (active), respectively.
In the case of `O=C(O)C(O)C(O)C1[O][Sb]([c]2ccc([N+](=O)[O-])cc2)[O]C1CO` (centres undefined), the growth in [1] is 111%; in experiment [2] it was 109%; in [3], 114%; in [4] it was 107%; in [5], 103%; in experiment [6], 93.9%. Besides, the growth was 104% in experiment [7], 105% in experiment [8] and 108% in experiment [9].
As to `Clc1cccc(Cl)c1Cl`, the growth in experiment [1] was 105%; in [2] it was 85.8%; in [3] it was 102%; in [4], 105%; in [5], 105%; in [6], 93.5%. The figures for the growth in [7], in experiment [8] and in [9] were 98.9%, 99.8% and 100%, respectively.
Regarding `O=C1NC(=O)C(=Cc2cccn2CCCCCn2c3ccccc3c(=O)c3ccccc32)C(=O)N1`, the growth was 99.5% in experiment [1]; 87.3% in experiment [2]; 104% in [3]; 97.7% in experiment [4]; 105% in [5]; 84.7% in [6]. In addition, the growth in experiment [7] is 82.2%; in experiment [8], 105%; in experiment [9] it was 103%.
Regarding `CC1(C)CN1P(=O)(N1CC1(C)C)N1CC1(C)C` (centres undefined), the growth is 113% in experiment [1]; 107% in experiment [2]; 105% in experiment [3]; 124% in experiment [4]; 100% in experiment [5]; 92.8% in experiment [6]. Further, the figures for the growth in experiment [7], in experiment [8] and in [9] were 105%, 110% and 116%, respectively.
`C=CC12CCN(CC1)C(C(O)c1ccnc3ccc(OC)cc13)C2` (centres undefined): the growth in [1] is 91.8%; in experiment [2], 82.5%; in [3] it was 103%; in experiment [4], 56.5%; in experiment [5], 88.9%; in experiment [6] it was 66.5%. The values for the growth in experiment [7] and in [8] were 60.5% and -34.8% (active), respectively.
As for `O=[N+]([O-])c1ccc(OP(=O)(CCl)N(CCCl)CCCl)cc1` (centres undefined), the growth in experiment [1] is 101%; in experiment [2], 93.8%; in experiment [3], 93.6%; in experiment [4], 104%; in experiment [5], 102%; in experiment [6], 92.5%. Also, the growth in experiment [7] was 97.9%; in experiment [8], 105%; in experiment [9], 101%.
On to `OCCNC(Cc1ccccc1)c1ccc2c(c1)OCO2` (centres undefined), for which the growth in experiment [1] was 102%; in experiment [2], 60%; in experiment [3] it was 81.2%; in experiment [4] it was 108%; in [5] it was 109%; in experiment [6], 92.9%. The growth in experiment [7] was 86.3%; in [8] it was 99.3%; in [9] it was 101%.
For the molecule `C=CC1=C[C@@H]2[C@@H]3O[C@]4(CC[C@H](O4)[C@@H](C)C[C@@H](O)C3=O)C[C@H](O)C3=NCC[C@@]32CC1`, the growth is -15.3% (active) in experiment [1]; -14.6% (active) in experiment [2]; -31.9% (active) in [3]; -92.9% (active) in [4]; -11.3% (active) in experiment [5]; -11.8% (active) in experiment [6]. For the same molecule, the results for the growth in [7], in [8] and in experiment [9] were -22.8% (active), -81.2% (active) and -33.4% (active), respectively.
Take `C/C(=C\c1ccn(-c2ccc(N)cc2)n1)[C@@H]1C[C@@H]2O[C@]2(C)CCC[C@H](C)[C@H](O)[C@@H](C)C(=O)C(C)(C)[C@@H](O)CC(=O)O1`: the growth in experiment [1] is -2.72% (active); in experiment [2], 42.7%; in [3], 26.9%; in experiment [4], -33.6% (active); in experiment [5] it was 38.3%; in [6] it was 19.1%. In addition, the growth is 10.4% in experiment [7], -0.702% (active) in experiment [8] and 15% in experiment [9].
Take `C=CCn1cc(C=C2C(=O)N(C)C(=O)N(C)C2=O)c2ccccc21`: the growth in [1] is 101%; in experiment [2], 88.7%; in [3], 98%; in experiment [4] it was 101%; in [5], 97.9%; in experiment [6] it was 88.3%. The growth was 100% in [7], 98.1% in [8] and 102% in experiment [9].
Take `O=C1OCCC1Br` (centres undefined): the growth in experiment [1] was 106%; in experiment [2] it was 105%; in experiment [3], 85.3%; in experiment [4] it was 103%; in experiment [5], 103%; in experiment [6], 101%. Also, the growth is 103% in experiment [7], 102% in [8] and 108% in [9].

For the origin of these results see PubChem BioAssay (NCI).
